Results filed as inconclusive are left out. Entries that show only a call come without a potency. Calls of active or inactive are those of the source. Calls come from the whole dose curve; as a rule, active = well fitted activation curve with a large enough effect; inconclusive = small, poorly fitted or top-dose-only effect; inactive = no such curve, though single readings can be large or run the other way.
Potency is the fitted concentration of half-maximal effect.

Sequence of Rap guanine nucleotide exchange factor 4 (Homo sapiens) (Q8WZA2 whole entry, looked up): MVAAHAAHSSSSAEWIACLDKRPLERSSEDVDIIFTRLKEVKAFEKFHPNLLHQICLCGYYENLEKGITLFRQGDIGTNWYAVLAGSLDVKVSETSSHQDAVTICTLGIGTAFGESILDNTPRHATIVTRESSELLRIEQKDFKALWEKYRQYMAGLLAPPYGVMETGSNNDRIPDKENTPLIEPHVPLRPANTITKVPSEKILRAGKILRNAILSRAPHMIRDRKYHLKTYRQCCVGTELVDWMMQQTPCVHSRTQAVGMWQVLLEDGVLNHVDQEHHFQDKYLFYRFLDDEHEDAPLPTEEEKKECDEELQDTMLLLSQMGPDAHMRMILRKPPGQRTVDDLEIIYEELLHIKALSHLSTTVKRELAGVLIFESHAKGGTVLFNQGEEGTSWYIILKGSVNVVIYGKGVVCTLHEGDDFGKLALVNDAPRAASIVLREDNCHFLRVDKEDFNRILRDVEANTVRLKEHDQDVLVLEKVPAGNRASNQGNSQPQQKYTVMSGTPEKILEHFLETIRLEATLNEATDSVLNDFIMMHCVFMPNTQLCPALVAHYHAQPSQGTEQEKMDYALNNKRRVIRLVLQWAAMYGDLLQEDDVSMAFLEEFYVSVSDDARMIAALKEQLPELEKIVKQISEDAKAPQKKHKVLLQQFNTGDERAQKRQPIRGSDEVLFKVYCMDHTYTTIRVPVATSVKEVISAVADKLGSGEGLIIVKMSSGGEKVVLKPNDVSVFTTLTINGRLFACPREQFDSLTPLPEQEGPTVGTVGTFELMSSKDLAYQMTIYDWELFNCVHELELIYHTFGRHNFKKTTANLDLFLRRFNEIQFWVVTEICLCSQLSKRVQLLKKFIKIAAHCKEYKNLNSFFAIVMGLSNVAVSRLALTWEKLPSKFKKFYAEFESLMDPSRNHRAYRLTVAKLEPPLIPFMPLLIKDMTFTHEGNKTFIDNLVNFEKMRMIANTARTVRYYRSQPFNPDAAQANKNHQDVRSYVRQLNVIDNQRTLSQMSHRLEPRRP
Sequence of Rap guanine nucleotide exchange factor 3 (Homo sapiens) (O95398 whole entry, looked up): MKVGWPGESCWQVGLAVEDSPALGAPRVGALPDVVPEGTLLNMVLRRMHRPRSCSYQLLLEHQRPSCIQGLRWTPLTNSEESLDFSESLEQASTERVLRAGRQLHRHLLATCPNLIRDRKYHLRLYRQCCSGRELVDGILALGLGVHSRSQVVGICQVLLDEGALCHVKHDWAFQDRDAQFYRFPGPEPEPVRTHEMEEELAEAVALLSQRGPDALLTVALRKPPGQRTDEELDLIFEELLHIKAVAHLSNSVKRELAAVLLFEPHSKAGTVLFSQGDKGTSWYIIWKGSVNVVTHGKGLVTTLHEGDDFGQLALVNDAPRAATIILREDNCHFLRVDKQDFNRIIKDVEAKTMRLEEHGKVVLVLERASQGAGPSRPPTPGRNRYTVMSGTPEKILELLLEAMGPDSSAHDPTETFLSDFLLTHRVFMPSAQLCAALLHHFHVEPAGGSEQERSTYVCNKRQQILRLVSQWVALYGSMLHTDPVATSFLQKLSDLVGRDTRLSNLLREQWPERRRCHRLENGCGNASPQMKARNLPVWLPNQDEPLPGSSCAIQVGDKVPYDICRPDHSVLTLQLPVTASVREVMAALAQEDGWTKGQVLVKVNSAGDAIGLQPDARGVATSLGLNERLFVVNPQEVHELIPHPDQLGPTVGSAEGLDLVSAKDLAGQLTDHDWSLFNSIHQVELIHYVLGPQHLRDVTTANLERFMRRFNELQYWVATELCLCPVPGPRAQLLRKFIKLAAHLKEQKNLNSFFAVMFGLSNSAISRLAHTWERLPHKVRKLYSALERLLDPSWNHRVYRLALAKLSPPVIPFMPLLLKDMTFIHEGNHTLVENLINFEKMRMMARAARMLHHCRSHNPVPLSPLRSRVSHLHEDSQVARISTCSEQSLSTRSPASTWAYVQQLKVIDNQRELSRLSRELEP

One test addresses Rap guanine nucleotide exchange factor 3 (Homo sapiens) (UniProt O95398). Briefly: Confirmatory qHTS for agonist of cAMP-regulated guanine nucleotide exchange factor 3 (EPAC1) (AID 1645881).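 For activation: EPAC1 catalysed release of BODIPY-GDP from Rap1B seen as fluorescence loss.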 Note: nearly all actives have a fitted effect of over 75% in size. As to conditions: EPAC1 Rap1B BODIPY-GDP exchange fluorescence; series mostly up to 154 µM. (Quantitative high-throughput screening tests each substance at several concentrations.)
Turning to `CC(=O)c1cccc(NC(=O)c2c(-c3ccccc3)c(-c3ccccc3)nn(C)c2=O)c1`, the Potency result is “inactive”.

As for `COc1cc(NC(=O)c2cnc(N)s2)cc(C(=O)Nc2cccc(C(F)(F)F)c2)c1`, the Potency result is “inactive”.

Turning to `CCC(Oc1ccccc1)C(=O)Nc1ccccc1N1CCCCC1` (stereo not given), the Potency entry was “inactive”.

`COc1cc(OC)c(-c2c3cc(O)c(=O)cc-3oc3cc(O)c(O)cc23)cc1OC`: the Potency is 89.1 µM (active).

On to `CCC(=O)NC(c1ccc(C)cc1)c1ccc2cccnc2c1O` (stereo not given), for which the Potency result was “inactive”.

With `CCOc1ccc2oc(C(=O)N(C)CC(=O)Nc3ccc(OCC)c(OCC)c3)c(C)c2c1`, the Potency entry is “inactive”.

On to `CCN1C(=O)c2cccc3c(N)ccc(c23)C1=O`, for which the Potency was 100 µM (active).

In the case of `CC(C)c1ccc(NC(=O)COC(=O)C2=COCCO2)cc1`, the Potency entry is “inactive”.

As to `O=C1c2cccc3c(O)ccc(c23)C(=O)N1Cc1ccccc1`, the Potency was 89.1 µM (active).

Consider `Cc1cc(C(=O)Nc2ccon2)c(C)o1`, for which the Potency entry was “inactive”.

With `COc1ccc(CCNc2oc(-c3ccc(C)cc3)nc2C#N)cc1OC`, the Potency result was “inactive”.

For the compound `Cc1ccc([N+](=O)[O-])cc1S(=O)(=O)N1CCC(C)CC1`, the Potency entry is “inactive”.

In the case of `C=CCn1c(SCC(=O)NC(N)=O)nnc1-c1cc2c(s1)CCC(CC)C2` (stereo not given), the Potency result is “inactive”.

Turning to `CN1CCN(C2=CC3=CC(=C(C#N)C#N)CCC3CC2)CC1` (stereo not given), the Potency is 44.7 µM (active).

For `Cc1cc(Nc2ncc(Cl)cc2Cl)n(-c2ccccc2C)n1`, the Potency result was “inactive”.

For `Cn1cc(C(CO)Cc2ccccc2)c2ccccc21` (stereo not given), the Potency result was “inactive”.

With `CCOC(=O)c1cnc2ccc(OC)cc2c1Nc1ccc(N2CCN(C)CC2)cc1`, the Potency entry was “inactive”.

As to `O=C(O)c1ccc2c(c1)C(=O)N(c1ccc(/C=C/C(=O)c3ccccc3)cc1)C2=O`, the Potency result was “inactive”.

As for `CCOc1cc(/C=C(\C#N)C(=O)Nc2cccc(C(=O)O)c2)cc(Br)c1OC(=O)c1ccc(OC)cc1`, the Potency entry was “inactive”.

Regarding `COc1ccc(C(CC(=O)N2CCCC2)c2ccc(F)cc2)cc1` (stereo not given), the Potency result was “inactive”.

As to `Cc1ccc(S(=O)(=O)N2[C@@H](c3ccccc3)C(C(=O)O)=CC[C@H]2c2ccc(C(C)C)cc2)cc1`, the Potency entry is “inactive”.

For the compound `COc1cccc(C(=O)C(CCC#N)c2ccccc2)c1` (stereo not given), the Potency result is “inactive”.

Turning to `Nc1ccc(-c2c3ccc(=O)cc-3oc3cc(O)ccc23)cc1C(=O)O`, the Potency is 50.1 µM (active).

With `Cc1ccc(C)c(NC(=O)COC(=O)COc2cccc3c2OC(C)(C)C3)c1`, the Potency result was “inactive”.

Take `COc1ccc(N2CCOCC2)c(NC(=O)c2cccc3ccccc23)c1`: the Potency result is “inactive”.

As for `Cc1ccc2oc(=O)n(CCCOc3ccccc3Cl)c2c1`, the Potency result is “inactive”.

For `O=C1C(Cc2ccccc2)SC(=Nc2ccccc2)N1c1ccccc1` (stereo not given), the Potency entry is “inactive”.

Consider `CCNc1ccc2noc3c2c1C(=O)c1ccccc1-3`, for which the Potency was 100 µM (active).

As for `O=S(=O)(O)c1ccc(N=NNc2ccc(Br)cc2)cc1`, the Potency entry is “inactive”.

Take `Cc1csc(N=Nc2ccc(N(C)C)cc2)[n+]1[O-]`: the Potency entry was “inactive”.

Take `CCC(=O)N1c2ccc(S(=O)(=O)NCCc3ccc(C)cc3)cc2CC1C` (stereo not given): the Potency result was “inactive”.

Regarding `CC(=O)/C(C#N)=C1\NC(=O)C(Cc2cc(Cl)ccc2Cl)S1` (stereo not given), the Potency entry was “inactive”.

As to `CCC1=NN(C(=O)c2ccc(Br)cc2)C(O)(c2ccccc2)C1` (stereo not given), the Potency result is “inactive”.

Turning to `O=C(C1CC1)N1CCN(c2ccc([N+](=O)[O-])cc2-n2cccc2)CC1`, the Potency result is “inactive”.

On to `CCOc1nc(C)cc(C)c1S(=O)(=O)c1cccc(Cl)c1`, for which the Potency entry was “inactive”.

On to `Cc1cc(OC(C)C(=O)NCc2ccccn2)c2c(C)c(Cc3ccccc3)c(=O)oc2c1` (stereo not given), for which the Potency entry was “inactive”.

For `O=C1c2cccc3c(O)ccc(c23)C(=O)N1Cc1ccco1`, the Potency was 100 µM (active).

Take `Cc1ccc(CNC(=O)c2c[nH]n3c(=O)c(Cc4ccc(F)cc4Cl)c(C)nc23)cc1`: the Potency result was “inactive”.

In the case of `O=[N+]([O-])c1ccc(N/N=C2/CCCCC2c2ccccn2)cc1` (stereo not given), the Potency result is “inactive”.

With `CCOc1cc(/C=C2/SC(=S)NC2=O)ccc1OC(=O)c1ccco1`, the Potency entry was “inactive”.

A further test concerns the target Rap guanine nucleotide exchange factor 4 (Homo sapiens) (UniProt Q8WZA2). Kind of test: Confirmatory qHTS for agonist of cAMP-regulated guanine nucleotide exchange factor 4 (EPAC2) (AID 1645884).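 Note: nucleotide exchange releases bodipy-GDP from Rap1 and this lowers its fluorescence; nearly all actives have a fitted effect of over 65% in size.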 As to conditions: EPAC2 GEF activity, Rap1B-BODIPY-GDP fluorescence; series mostly up to 154 µM.
As for `CC(=O)c1cccc(NC(=O)c2c(-c3ccccc3)c(-c3ccccc3)nn(C)c2=O)c1`, the Potency result was “inactive”.

For the compound `COc1cc(NC(=O)c2cnc(N)s2)cc(C(=O)Nc2cccc(C(F)(F)F)c2)c1`, the activation is 5.57% [at 17.1 µM, percent relative to cAMP agonist control] (inactive).

As to `CCC(Oc1ccccc1)C(=O)Nc1ccccc1N1CCCCC1` (stereo not given), the Potency entry is “inactive”.

On to `COc1cc(OC)c(-c2c3cc(O)c(=O)cc-3oc3cc(O)c(O)cc23)cc1OC`, for which the Potency was 100 µM (active).

On to `CCC(=O)NC(c1ccc(C)cc1)c1ccc2cccnc2c1O` (stereo not given), for which the Potency entry was “inactive”.

As to `CCOc1ccc2oc(C(=O)N(C)CC(=O)Nc3ccc(OCC)c(OCC)c3)c(C)c2c1`, the Potency entry is “inactive”.

Consider `CCN1C(=O)c2cccc3c(N)ccc(c23)C1=O`, for which the Potency is 100 µM (active).

Take `CC(C)c1ccc(NC(=O)COC(=O)C2=COCCO2)cc1`: the activation was -5.53% [at 17.1 µM, percent relative to cAMP agonist control] (inactive).

Take `O=C1c2cccc3c(O)ccc(c23)C(=O)N1Cc1ccccc1`: the Potency was 100 µM (active).

Turning to `Cc1cc(C(=O)Nc2ccon2)c(C)o1`, the Potency result is “inactive”.

With `COc1ccc(CCNc2oc(-c3ccc(C)cc3)nc2C#N)cc1OC`, the activation was 5.59% [at 17.1 µM, percent relative to cAMP agonist control] (inactive).

As to `Cc1ccc([N+](=O)[O-])cc1S(=O)(=O)N1CCC(C)CC1`, the Potency result is “inactive”.

In the case of `C=CCn1c(SCC(=O)NC(N)=O)nnc1-c1cc2c(s1)CCC(CC)C2` (stereo not given), the Potency result is “inactive”.

In the case of `CN1CCN(C2=CC3=CC(=C(C#N)C#N)CCC3CC2)CC1` (stereo not given), the Potency was 56.2 µM (active).

As for `Cc1cc(Nc2ncc(Cl)cc2Cl)n(-c2ccccc2C)n1`, the Potency entry was “inactive”.

As for `Cn1cc(C(CO)Cc2ccccc2)c2ccccc21` (stereo not given), the activation is 4.77% [at 17.1 µM, percent relative to cAMP agonist control] (inactive).

As for `CCOC(=O)c1cnc2ccc(OC)cc2c1Nc1ccc(N2CCN(C)CC2)cc1`, the activation was 12.5% [at 17.1 µM, percent relative to cAMP agonist control] (inactive).

Turning to `O=C(O)c1ccc2c(c1)C(=O)N(c1ccc(/C=C/C(=O)c3ccccc3)cc1)C2=O`, the activation was 5.43% [at 17.1 µM, percent relative to cAMP agonist control] (inactive).

With `CCOc1cc(/C=C(\C#N)C(=O)Nc2cccc(C(=O)O)c2)cc(Br)c1OC(=O)c1ccc(OC)cc1`, the Potency entry was “inactive”.

`COc1ccc(C(CC(=O)N2CCCC2)c2ccc(F)cc2)cc1` (stereo not given): the activation is 0% [at 17.1 µM, percent relative to cAMP agonist control] (inactive).

`Cc1ccc(S(=O)(=O)N2[C@@H](c3ccccc3)C(C(=O)O)=CC[C@H]2c2ccc(C(C)C)cc2)cc1`: the Potency result was “inactive”.

Regarding `COc1cccc(C(=O)C(CCC#N)c2ccccc2)c1` (stereo not given), the Potency entry was “inactive”.

On to `Nc1ccc(-c2c3ccc(=O)cc-3oc3cc(O)ccc23)cc1C(=O)O`, for which the Potency was 100 µM (active).

On to `Cc1ccc(C)c(NC(=O)COC(=O)COc2cccc3c2OC(C)(C)C3)c1`, for which the activation was -3.91% [at 17.1 µM, percent relative to cAMP agonist control] (inactive).

`COc1ccc(N2CCOCC2)c(NC(=O)c2cccc3ccccc23)c1`: the activation was 5.58% [at 17.1 µM, percent relative to cAMP agonist control] (inactive).

Turning to `Cc1ccc2oc(=O)n(CCCOc3ccccc3Cl)c2c1`, the Potency entry is “inactive”.

For the compound `O=C1C(Cc2ccccc2)SC(=Nc2ccccc2)N1c1ccccc1` (stereo not given), the activation is 1.92% [at 17.1 µM, percent relative to cAMP agonist control] (inactive).

As to `CCNc1ccc2noc3c2c1C(=O)c1ccccc1-3`, the Potency was 100 µM (active).

On to `O=S(=O)(O)c1ccc(N=NNc2ccc(Br)cc2)cc1`, for which the Potency entry was “inactive”.

As for `Cc1csc(N=Nc2ccc(N(C)C)cc2)[n+]1[O-]`, the Potency result is “inactive”.

`CCC(=O)N1c2ccc(S(=O)(=O)NCCc3ccc(C)cc3)cc2CC1C` (stereo not given): the Potency entry is “inactive”.

Take `CC(=O)/C(C#N)=C1\NC(=O)C(Cc2cc(Cl)ccc2Cl)S1` (stereo not given): the activation is 4.95% [at 17.1 µM, percent relative to cAMP agonist control] (inactive).

Turning to `CCC1=NN(C(=O)c2ccc(Br)cc2)C(O)(c2ccccc2)C1` (stereo not given), the activation is 2.89% [at 17.1 µM, percent relative to cAMP agonist control] (inactive).

Turning to `O=C(C1CC1)N1CCN(c2ccc([N+](=O)[O-])cc2-n2cccc2)CC1`, the activation is 4.17% [at 17.1 µM, percent relative to cAMP agonist control] (inactive).

For `CCOc1nc(C)cc(C)c1S(=O)(=O)c1cccc(Cl)c1`, the Potency result is “inactive”.

For the compound `Cc1cc(OC(C)C(=O)NCc2ccccn2)c2c(C)c(Cc3ccccc3)c(=O)oc2c1` (stereo not given), the Potency result was “inactive”.

Take `O=C1c2cccc3c(O)ccc(c23)C(=O)N1Cc1ccco1`: the Potency is 100 µM (active).

With `Cc1ccc(CNC(=O)c2c[nH]n3c(=O)c(Cc4ccc(F)cc4Cl)c(C)nc23)cc1`, the Potency entry was “inactive”.

Turning to `O=[N+]([O-])c1ccc(N/N=C2/CCCCC2c2ccccn2)cc1` (stereo not given), the activation is 2.03% [at 17.1 µM, percent relative to cAMP agonist control] (inactive).

For `CCOc1cc(/C=C2/SC(=S)NC2=O)ccc1OC(=O)c1ccco1`, the Potency result was “inactive”.
